# Source: PubChem BioAssay AID2073 (Sanford-Burnham Center for Chemical Genomics, 2009)
# Among all 290,000 compounds or so, about 570 (0.2%) were called active. Another 1% or so got no clear call; they are omitted. No stated cut-off is given here; in the data, active means inhibition mostly above about 51% (no sharp cut-off); inconclusive means no clear call, values can overlap the other calls; inactive means mostly below about 53%. What follows is part of a selection rich in actives, with near analogues and random picks from the rest.
# Molecular target: Voltage-dependent N-type calcium channel subunit alpha-1B (Homo sapiens) (UniProt Q00975)
# Assay: disruptors of CaV2.2 binding to Mint1 – biochemical, HTRF (AID 2073)
# Conditions: HTRF protein-protein interaction, Mint1-CaV2.2, at 20 µM, stronger effect = higher value
# [1] = measured here: average of repeat tests
# Chain of Voltage-dependent N-type calcium channel subunit alpha-1B (Homo sapiens) (Q00975 whole entry, looked up): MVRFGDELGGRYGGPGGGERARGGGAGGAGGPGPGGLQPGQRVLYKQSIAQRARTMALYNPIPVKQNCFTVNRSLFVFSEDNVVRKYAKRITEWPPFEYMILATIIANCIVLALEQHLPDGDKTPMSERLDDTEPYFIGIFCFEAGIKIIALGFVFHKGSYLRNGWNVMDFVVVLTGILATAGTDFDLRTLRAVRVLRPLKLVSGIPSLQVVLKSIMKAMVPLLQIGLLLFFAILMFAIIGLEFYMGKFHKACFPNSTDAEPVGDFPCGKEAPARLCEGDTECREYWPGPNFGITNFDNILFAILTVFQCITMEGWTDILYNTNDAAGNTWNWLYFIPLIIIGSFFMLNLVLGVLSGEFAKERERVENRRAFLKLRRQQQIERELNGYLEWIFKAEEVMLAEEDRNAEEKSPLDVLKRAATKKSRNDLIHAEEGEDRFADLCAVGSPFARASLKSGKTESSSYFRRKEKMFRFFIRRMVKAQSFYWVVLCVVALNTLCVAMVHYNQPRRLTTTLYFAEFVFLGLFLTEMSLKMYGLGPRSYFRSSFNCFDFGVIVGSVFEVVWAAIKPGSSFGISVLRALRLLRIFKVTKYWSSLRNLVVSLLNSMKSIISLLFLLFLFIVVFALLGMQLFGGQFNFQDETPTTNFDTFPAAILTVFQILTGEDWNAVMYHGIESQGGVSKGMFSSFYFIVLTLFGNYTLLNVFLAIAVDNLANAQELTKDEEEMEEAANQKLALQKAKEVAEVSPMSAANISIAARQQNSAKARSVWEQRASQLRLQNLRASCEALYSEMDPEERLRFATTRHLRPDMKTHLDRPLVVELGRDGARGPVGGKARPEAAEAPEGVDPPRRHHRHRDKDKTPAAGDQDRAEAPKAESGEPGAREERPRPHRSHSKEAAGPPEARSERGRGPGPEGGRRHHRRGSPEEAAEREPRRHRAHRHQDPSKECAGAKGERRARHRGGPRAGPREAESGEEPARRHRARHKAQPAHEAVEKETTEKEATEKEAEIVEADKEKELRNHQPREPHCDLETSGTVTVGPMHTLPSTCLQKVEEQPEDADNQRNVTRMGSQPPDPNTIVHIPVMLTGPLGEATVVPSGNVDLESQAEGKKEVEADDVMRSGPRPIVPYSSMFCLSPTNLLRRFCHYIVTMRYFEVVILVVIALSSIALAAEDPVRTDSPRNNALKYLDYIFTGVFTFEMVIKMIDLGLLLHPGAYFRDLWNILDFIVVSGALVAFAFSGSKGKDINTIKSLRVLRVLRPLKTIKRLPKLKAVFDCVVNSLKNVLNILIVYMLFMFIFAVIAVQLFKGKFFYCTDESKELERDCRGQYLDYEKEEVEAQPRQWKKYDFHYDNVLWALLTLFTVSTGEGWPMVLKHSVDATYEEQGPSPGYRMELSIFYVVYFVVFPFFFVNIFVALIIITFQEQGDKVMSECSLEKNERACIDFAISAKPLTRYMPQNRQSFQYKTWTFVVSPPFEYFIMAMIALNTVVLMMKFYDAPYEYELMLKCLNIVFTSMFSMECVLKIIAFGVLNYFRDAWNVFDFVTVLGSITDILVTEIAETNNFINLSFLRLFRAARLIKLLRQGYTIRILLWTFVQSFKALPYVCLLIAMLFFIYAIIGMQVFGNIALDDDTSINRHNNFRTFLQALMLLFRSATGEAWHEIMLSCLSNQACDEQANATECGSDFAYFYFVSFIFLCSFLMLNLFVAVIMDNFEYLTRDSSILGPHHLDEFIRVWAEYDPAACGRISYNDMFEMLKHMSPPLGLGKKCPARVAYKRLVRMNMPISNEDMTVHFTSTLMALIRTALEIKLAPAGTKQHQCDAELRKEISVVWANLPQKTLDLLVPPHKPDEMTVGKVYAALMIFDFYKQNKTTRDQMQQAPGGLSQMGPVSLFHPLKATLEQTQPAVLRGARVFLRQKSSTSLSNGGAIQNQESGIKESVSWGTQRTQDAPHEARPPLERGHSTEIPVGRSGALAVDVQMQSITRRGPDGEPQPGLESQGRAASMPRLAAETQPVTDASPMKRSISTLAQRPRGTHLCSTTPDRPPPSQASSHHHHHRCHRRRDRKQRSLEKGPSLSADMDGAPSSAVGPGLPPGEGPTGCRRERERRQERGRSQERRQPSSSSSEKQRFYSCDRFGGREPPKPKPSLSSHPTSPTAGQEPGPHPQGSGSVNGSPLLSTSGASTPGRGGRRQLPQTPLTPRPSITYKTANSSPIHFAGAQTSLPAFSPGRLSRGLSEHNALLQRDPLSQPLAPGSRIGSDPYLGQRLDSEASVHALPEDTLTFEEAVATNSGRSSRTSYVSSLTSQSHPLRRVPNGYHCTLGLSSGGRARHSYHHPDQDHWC
Structure (SMILES),inhibition,inhibition [1] [%]
CCOC(=O)C1CCCN(C(=O)c2ccc3nc(-c4ccc(OC)c(OC)c4)c(-c4ccc(OC)c(OC)c4)nc3c2)C1 (configuration not stated),10.2% (inactive),
COc1cccc(NC(=O)c2ccco2)c1,3.2% (inactive),
CC1Oc2ccccc2N(CC(=O)N2CCc3ccccc32)C1=O (configuration not stated),-10.9% (inactive),
O=c1cnnc(Nc2cccc(C(F)(F)F)c2)[nH]1,2.4% (inactive),
O=C(c1ccc(COc2ccc(F)cc2)o1)n1cc(Br)cn1,8% (inactive),
COC(=O)N1CC(c2ccccc2)CC1=O (configuration not stated),-7.4% (inactive),
Nn1cnnc1N/N=C\c1ccc(-c2ccccc2[N+](=O)[O-])o1,62% (active),
COc1cccc(C(=O)NC2CC3CCCC(C2)N3CC(=O)Nc2ccccc2)c1 (configuration not stated),55% (active),
CCc1cc2c(=O)c(-c3nc4ccccc4[nH]3)coc2c(CN2CCCCC2)c1O,9.7% (inactive),
Cn1c(=O)c(C(=O)COC(=O)c2cc(-c3ccco3)nc3ccccc23)c(N)n(Cc2ccccc2)c1=O,55.8% (active),
COc1cc(/C=C2\SC(=Nc3ccccc3)N(CCc3c[nH]c4ccccc34)C2=O)ccc1OC(C)C(=O)O (configuration not stated),6.2% (inactive),
CSc1ccccc1OCc1cc(C(=O)NCc2cnc(C)cn2)no1,5.6% (inactive),
N/C(Cc1cccc2ccccc12)=N\OC(=O)c1ccc(Br)o1,56.5% (active),
CNC(=O)/C(C#N)=C/c1ccc(-c2ccc(OC)cc2[N+](=O)[O-])o1,11.4% (inactive),
CCn1c(C)c(CS(=O)(=O)c2ccccc2)[nH]c1=O,73.9% (active),
O=C(COC(=O)/C=C/c1ccco1)NCc1ccccc1,13.7% (inactive),
Cn1c(=O)c(C(=O)COC(=O)c2cc(-c3ccccc3)nc3ccccc23)c(N)n(Cc2ccccc2)c1=O,26.2% (inactive),
COc1ccc(CCN(C)C(=O)CN2C(=O)c3ccccc3S2(=O)=O)cc1OC,-0.2% (inactive),
Cc1cc(C)c2nc(NC(=O)c3cccc(S(=O)(=O)N4CCc5ccccc54)c3)sc2c1,6.3% (inactive),
Cc1cc(C(=O)COc2cccnc2[N+](=O)[O-])c(C)n1Cc1ccco1,78.9% (active),
CN1CCN(c2ccccc2NC(=O)c2ccc3c(c2)OCCO3)CC1,8.9% (inactive),
CN1CCN(C(=O)CN(c2cc(C(F)(F)F)ccc2Cl)S(C)(=O)=O)CC1,-10.8% (inactive),
CCOC(=O)C1(Cc2ccccc2C)CCCN(C(=O)c2ccoc2)C1 (configuration not stated),14.3% (inactive),
O=C(/C=C/c1ccco1)c1ccc(NC(=O)C23CC4CC(CC(C4)C2)C3)cc1,67.9% (active),

Structure (SMILES),inhibition,inhibition [1] [%]
Cc1ccc(Cl)cc1N1CCN(C(=O)Cn2ncn3cccc3c2=O)CC1,-1.5% (inactive),
CCc1ccc(OCC(=O)NC(NC(=S)Nc2ccccc2C)C(Cl)(Cl)Cl)cc1 (configuration not stated),-12.1% (inactive),
Nc1ccc(-c2nc3ccccc3[nH]2)cc1,5.5% (inactive),
COc1ccccc1NC(=O)Cc1cccs1,-5.5% (inactive),
COc1ccc(OC)c(N=c2ssnc2Cl)c1,27.6% (inactive),
COCCn1c(C)cc(C(=O)COc2cccnc2[N+](=O)[O-])c1C,-4% (inactive),
Cc1ccc(N=Cc2nc(-c3ccc(C)cc3)oc2O)cc1,17.5% (inactive),
COCCNC(=O)c1cccc(Nc2nc(-c3ccccc3)c3cc(Cl)ccc3n2)c1,54.5% (active),
O=C(/C(=N/N=C/c1ccc(O)c(O)c1)c1ccccc1)c1ccccc1,-21.8% (inactive),
N#C/C(C(N)=O)=c1/ccc2c(c1)N1C3=C(CCCC3)CC3CCCCC31N=2 (configuration not stated),-26.9% (inactive),
Cc1nc2ccc(NC(=O)N3CCCCC3)cc2nc1C,40.3% (inactive),
CCCn1c(O)c(C=Nc2ccccc2)sc1=S,35.6% (inactive),
Oc1ccc(N=Nc2c(O)ccc3ccccc23)cc1,-2.8% (inactive),
CC(C)c1csc(CN2CCN(Cc3ccccc3)C(CCO)C2)n1 (configuration not stated),11.5% (inactive),
Cc1ccc(NC(=S)c2ccccc2)cc1,-6.4% (inactive),
CCOc1ccc2nc(NS(=O)(=O)c3ccc(NC(C)=O)cc3)sc2c1,-0.1% (inactive),
COC(=O)C1=C(C(=O)OC)[C@@H]2N(C)c3ccc(OC)cc3[C@@]23C[C@@H](C(=O)OC)N(C(=O)c2ccc(Br)cc2)C3=N1,6.3% (inactive),
COc1ccc(OC)c(C(=O)NC(CC(N)=O)c2ccc(NCC3CC3)c([N+](=O)[O-])c2)c1 (configuration not stated),-4.2% (inactive),
Cc1[nH]n(-c2ccccc2)c(=S)c1C=Nc1cccc([N+](=O)[O-])c1,34.3% (inactive),
COc1ccc(NC(=S)Nc2cccc3cnccc23)cc1,77.7% (active),
Cc1cc(C)c2c(=O)n(CC(=O)Nc3ccc(Cl)cc3)sc2n1,23.2% (inactive),
COc1ccc(N=C2NC(=O)/C(=C\c3ccco3)S2)cc1,81.2% (active),
COc1ccc(-c2nnc(SCC(=O)NCCc3ccccc3)o2)cc1,2.1% (inactive),
N#Cc1ccsc1NC(=O)CSc1nnnn1-c1ccc(O)cc1,50.6% (active),

Structure (SMILES),inhibition,inhibition [1] [%]
CCOC(=O)CNc1nc(Cl)nc(N2CCCCC2)n1,6.2% (inactive),
O=c1oc2c(CN3CCCCCC3)c(O)ccc2cc1-c1nc2ccccc2[nH]1,65.1% (active),
COc1ccc(Br)cc1C1CC(=O)N2CN(Cc3ccccc3)CSC2=C1C#N (configuration not stated),93.2% (active),
COc1ccc(S(=O)(=O)N(C)C2CCS(=O)(=O)C2)cc1OC (configuration not stated),4.6% (inactive),
COc1cc(OC)c(C2CC(=O)N3CN(c4ccccc4C)CSC3=C2C#N)cc1OC (configuration not stated),73.1% (active),
Cc1cc2ccccn2c1C(=O)c1ccc(NN)c([N+](=O)[O-])c1,9.5% (inactive),
NNC(=O)c1oc2nc(-c3ccccc3)cc(-c3ccccc3)c2c1N,18.4% (inactive),
Cc1ccc(S(=O)(=O)N2CCN(S(=O)(=O)c3ccccc3)C2)cc1,-0.6% (inactive),
O=S(=O)(NCc1ccccc1)NCc1ccccc1,0.7% (inactive),
OC[C@@H]1CCCN1Cc1cn(-c2ccccc2)nc1-c1ccc2c(c1)OCO2,8.1% (inactive),
Oc1ccc(Cl)cc1C=Nc1ccc2c3c(cccc13)CC2,50.4% (inactive),11.1
CC1=CC(=C(C#N)C#N)C=C(C)N1Cc1ccccc1,-8.3% (inactive),
S=C(NCc1cccnc1)NCc1cccnc1,-3.7% (inactive),
CC(C)Oc1cccc(C(=O)C2CCCN(C(=O)c3ccsc3)C2)c1 (configuration not stated),-8.4% (inactive),
O=C(NC1=C(Nc2ccc(Cl)cc2)C(=O)c2ccccc2C1=O)c1ccccc1,-10.9% (inactive),
Cc1ccccc1NC(=O)c1c(C)[nH]c(=S)c(C#N)c1-c1ccco1,50.9% (active),
O=C(CSc1nnc(-c2ccco2)n1-c1ccccc1)NCC1CCCO1 (configuration not stated),9.9% (inactive),
CC(/C=N/NC(=O)c1cc(-c2ccncc2)nc2ccccc12)=C\c1ccco1,43.6% (inactive),
COC(=O)C1=C(C)NC(C)=C(C(=O)OC)C1c1cc2cc(C)ccc2[nH]c1=O,17.4% (inactive),
O=C(CSc1nnc(-c2ccccc2)o1)NC1CCS(=O)(=O)C1 (configuration not stated),-2.1% (inactive),
COc1ccc(NS(=O)(=O)c2cccc(-c3n[nH]c(=S)n3Cc3ccccc3)c2)cc1,3.7% (inactive),
CN(C)C=Nc1c(Br)cc(Br)c2nonc12,19.7% (inactive),
O=[N+]([O-])c1ccccc1-c1ccc(/C=N/n2cnnc2)o1,-7.6% (inactive),
N=C1S/C(=C\c2ccco2)C(=O)N1c1nccs1,50% (active),

Structure (SMILES),inhibition,inhibition [1] [%]
CCOC(=O)/C(C#N)=C1/C=Nc2ccccc2N1,14.4% (inactive),
CC(C)c1csc(CN2CCC(CO)(Cc3cccc(F)c3)CC2)n1,-1.1% (inactive),
CCCn1c(SCC(=O)N2c3ccc(F)cc3CCC2C)nnc1-c1ccccn1 (configuration not stated),7% (inactive),
Brc1ccc(/C=C/C=N/Nc2nc3ccccc3s2)cc1,5.3% (inactive),
Cc1ccc(N=CC=C2OC(C)(C)C(C)(C)O2)cc1,1.3% (inactive),
COc1cccc(/C=C(\CC(=O)O)c2nc3ccccc3s2)c1,-2.6% (inactive),
Cc1cccc(N/N=C2/COC(C)(C)CC2=O)c1,4.2% (inactive),
Cc1cc2oc(=O)cc(CN3CCCCC3C)c2cc1C (configuration not stated),2.6% (inactive),
CC(=O)Nc1ccc2nsnc2c1,9% (inactive),
CCc1ccc(CN2CCC(n3nccc3NC(=O)c3ccc4c(c3)OCO4)CC2)cc1,2.8% (inactive),
O=C1c2ccccc2C(=O)N1OCc1c(F)cccc1Cl,16.6% (inactive),
COC(c1ccccc1)c1nnc(CCC(=O)NCc2cccc(-n3cccn3)c2)o1 (configuration not stated),10.4% (inactive),
Cc1ccc(/C=C/c2nc3ccccc3[nH]2)o1,44.8% (inactive),
CCc1nnc(NC(=O)C2CC(=O)N(c3ccc4c(c3)OCCO4)C2)s1 (configuration not stated),3% (inactive),
Cc1cc(=O)[nH]c(Nc2cccc(C(F)(F)F)c2)n1,-2.3% (inactive),
Cc1ccc(C)c(S(=O)(=O)NCc2ccc(C(=O)N3CCOCC3)cc2)c1,-3.9% (inactive),
CC1(c2ccccc2)NC(=O)N(Cc2ccc([N+](=O)[O-])cc2)C1=O (configuration not stated),-5.3% (inactive),
Cc1ccc(C)c(NC(=O)CSc2nc3ccc(N4C(=O)c5ccccc5C4=O)cc3s2)c1,-0.7% (inactive),
COC(=O)c1c(NC(=O)COC(=O)c2ccccc2O)sc2c1CCCCC2,-3% (inactive),
CCNC(=O)NC(=O)COC(=O)C1CSC2(C)CCC(=O)N12 (configuration not stated),3.1% (inactive),
CCOC(=O)N1CCN(C(=O)CSc2nc3c(cnn3-c3ccc(C)cc3)c(=O)[nH]2)CC1,7.8% (inactive),
COc1ccc(NC(=O)c2c3c(nc4ccccc24)CCC3)cc1S(=O)(=O)N1CCOCC1,59.4% (inactive),41.1
COc1cc2c(cc1NC(=S)NC(=O)/C=C/c1ccco1)oc1ccccc12,53.2% (active),
